Assay outcomes deposited in PubChem by Broad Institute.
CFTR F508del cor: CFTR F508del correction in bronchial cells; CFBE cells, YFP halide quenching; stimulated with forskolin plus potentiator P3; % fluorescence drop versus neutral controls; 350,000 tested, 0.36% active; activity (quench increase), % at 7.58 µM;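 active = mean added fluorescence quench of at least 8% versus neutral control, with both replicates also reaching 8%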;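 note: cells transiently co-express mutant CFTR-F508del with the halide-sensitive YFP; corrector assay measuring rescue of mutant channel to the surface after 24 h compound exposure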
FGF22 binding: FGF22 (human) thermal shift binding; activity (Tm shift, normalised), % at 9.99 µM; 340,000 tested, 1.5% active; recombinant FGF22 thermal shift, SYPRO orange fluorescence; percent of sucrose octasulfate shift, DMSO zero;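 active = mean Tm shift, scaled 0 neutral to 100 positive control, at about 1.3% or above, every replicate too, limit read from the data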
Target sequence (Q9HCT0 whole entry, looked up): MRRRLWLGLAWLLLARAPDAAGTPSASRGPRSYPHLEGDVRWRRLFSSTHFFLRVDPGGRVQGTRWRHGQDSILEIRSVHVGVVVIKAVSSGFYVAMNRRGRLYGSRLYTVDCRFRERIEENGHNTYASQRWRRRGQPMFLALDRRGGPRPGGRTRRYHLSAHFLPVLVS
Vif imaging: blocks HIV Vif function. HEK293T cells, Vif self-association by quenched fluorescence, imaging, 24 h. inhibition, % at 7.49 µM. 340,000 tested, 0.35% active; in the data active = inhibition above about 50%, passing the limit was not always enough
Starred values were filed as active, the others as inactive; . = not tested or not shown. Most compounds without a hit are left out; they make up all but 1.7% or so of the library.

SMILES	CFTR F508del cor	FGF22 binding	Vif imaging
Cc1nnc(SCC(=O)N(C)C2CCCCC2)s1	0	44*	5
Clc1ccc(SCc2csc(N3CCOCC3)n2)cc1	-1	0	-6
O=C(CN1CCOCC1)NCC[C@@H]1CC[C@H](NC(=O)Cc2ccccn2)[C@@H](CO)O1	0	0	.
O=C(COC(=O)Cc1cccs1)Nc1ccccc1F	.	.	16
Cn1cnc2cc(NC(=O)COc3ccccc3)ccc21	-3	0	9
COc1cccc(S(=O)(=O)N(C)C[C@H]2Oc3cc(C4=CCCC4)ccc3S(=O)(=O)N([C@H](C)CO)C[C@@H]2C)c1	-3	0	.
CCC(CO)NCC#Cc1ccccc1 (stereo not drawn)	-2	44*	3
NC1=C(Br)C(=O)c2ncccc2C1=O	-5	0	0
O=C(N=c1ccn(-c2nc3ccccc3nc2NS(=O)(=O)c2ccc(Cl)cc2)cc1)c1cccs1	-1	0	82*
CC(C)(O)C#Cc1ccc(C(=O)N2CCN(c3ccc([N+](=O)[O-])cc3)CC2)cc1	.	0	-39
CCCn1c(SCC(=O)NNC(=O)c2ccc(OC)cc2)nnc1C(C)C	2	0	16
COc1ccc(NCC(=O)n2c(C)c(C)c3ccccc32)cc1	9.4*	41	-3
CC(C)NC(=O)Nc1cccc2c1O[C@@H](CN(C)C(=O)Nc1ccc(F)cc1)[C@H](C)CN([C@H](C)CO)C2=O	1	0	.
CCn1c(SCC(=O)N/N=C/c2cc(OC)c(O)c(OC)c2)nc2ccccc21	.	.	17
COCC#Cc1ccc2c(c1)O[C@H](CN(C)CC1CC1)[C@H](C)CN([C@@H](C)CO)S2(=O)=O	2	0	.
C[C@H](CO)N1C[C@H](C)[C@H](CN(C)C(=O)Nc2ccccc2)Oc2c(NS(=O)(=O)c3ccccc3)cccc2C1=O	-3	-1	.
COc1ccc(S(=O)(=O)N(C)C[C@@H]2Oc3ccc(NC(=O)CCN4CCOCC4)cc3C(=O)N([C@H](C)CO)C[C@@H]2C)cc1	0	0	.
CN(C[C@H]1N[C@@H](CO)[C@H]1c1ccc(C2=CCCCC2)cc1)S(C)(=O)=O	-7	.	.
CN(C)S(=O)(=O)c1ccc(Cl)c(NC(=O)CN2CCC(Cc3ccccc3)CC2)c1	-1	-1	-4
CCC(C)NC(=O)CO/N=C/c1ccccc1OC(F)F (stereo not drawn)	.	0	1
O=C(Cc1ccccn1)NCC[C@@H]1CC[C@H](NC(=O)CN2CCOCC2)[C@@H](CO)O1	2	0	.
C[C@H]1CN([C@@H](C)CO)S(=O)(=O)c2ccc(-c3ccncc3)cc2O[C@@H]1CN(C)C(=O)Nc1ccc(C(F)(F)F)cc1	-2	0	.
Cc1ccccc1NC(=S)N(CCc1c(C)[nH]c2ccc(F)cc12)Cc1cccnc1	1	.	0
C[C@@H]1CCCCO[C@@H](CN(C)C(=O)Nc2ccc3c(c2)OCO3)[C@H](C)CN([C@H](C)CO)C(=O)c2cc(NC(=O)Nc3ccc4c(c3)OCO4)ccc2O1	0	0	.
C[C@@H]1CN([C@H](C)CO)C(=O)c2cc(C#CC3CC3)cnc2O[C@@H]1CN(C)C(=O)c1ccc(F)cc1	2	0	.
SMILES	CFTR F508del cor	FGF22 binding	Vif imaging
CC(C)C#Cc1ccc([C@@H]2[C@H](CO)N3CCCCN(C(=O)c4ccc(F)cc4)C[C@@H]23)cc1	2	0	.
CC(C)CC(=O)Nc1sc2c(c1C#N)CC(C)(C)NC2(C)C	.	.	56*
CCC(Sc1nc(C)cc(C)n1)C(=O)O (stereo not drawn)	1	0	-1
COc1ccc(-n2nc(C(=O)NCC(=O)Nc3cccc(Cl)c3)c3ccccc3c2=O)cc1OC	-2	0	53*
O=C1C=C(NCCc2cc(Br)c(O)c(Br)c2)C(=O)c2ncccc21	16*	0	23
COc1ccc(NC(=O)c2ccc(-n3cncn3)c([N+](=O)[O-])c2)cc1	0	0	15
O=C(c1ccccc1)C(Nc1ccccn1)c1ccccc1 (stereo not drawn)	-6	44*	7
Cc1cccc2cc(COC(=O)c3ccco3)c(=O)[nH]c12	.	.	64*
CN(C)C(=O)[C@@H]1[C@@H](CO)[C@@H]2Cn3c(cccc3=O)[C@H]1N2CC1CCCC1	0	.	.
CCOC(=O)c1sc(SC)c(C(C)=O)c1C	.	.	6
COc1cc(C(=O)Nc2ccc3c(c2)C(=O)c2ccccc2C3=O)cc(OC)c1OC	.	.	-2
O=C(Nc1ccccc1F)N1C[C@@H]2[C@H](c3ccccc31)[C@H](CO)N2C(=O)c1ccccn1	5	-1	.
C[C@H](CO)N1C[C@H](C)[C@@H](CN(C)C(=O)Nc2cccc3ccccc23)Oc2ccc(NC(=O)Nc3ccc(F)cc3)cc2C1=O	0	0	.
C[C@H](NC(=O)c1ccc(Cl)cc1)C(=O)NCCc1ccc(S(N)(=O)=O)cc1	3	44*	13
Cc1ccc(C(=O)N/N=C/C=C/c2ccccc2)cc1	4	0	13
CC(C)NC(=O)C12CC3CC(C1)CC(C(=O)NC(C)C)(C3)C2	5	44*	-12
CC(=O)Cc1nsc(Nc2ccc(Cl)cc2)n1	2	43*	-6
Cc1cc(Br)cn2c(Cc3cccc(F)c3)c(-c3ccc(F)cc3)nc12	-1	0	.
O=C(N[C@H]1CC[C@@H](CCn2cc(C3(O)CCCC3)nn2)O[C@@H]1CO)C1CCCCC1	2	0	.
CCCCCCCC[n+]1cccc(C(=O)N(CC)CC)c1	2	43*	13
COc1ccc(NC(=O)Cn2c(C)cc(=O)c3ccccc32)cc1	-2	0	-32
Cc1[nH]c(=O)[nH]c(=O)c1NC(=O)c1ccc(OC(C)C)cc1	.	0	-8
CC(=O)Nc1cccc(-c2ccnc3c2CC(C)(C(=O)Nc2ccc4c(c2)OCO4)O3)c1 (stereo not drawn)	10*	0	44
COc1ccccc1-c1noc(CSc2nc(N)cc(=O)[nH]2)n1	-2	43*	16
CCOC(=O)c1nc(C)sc1-c1ccnn1S(=O)(=O)c1ccccc1C(F)(F)F	9.8*	0	-3
SMILES	CFTR F508del cor	FGF22 binding	Vif imaging
C[C@H](CO)N1C[C@H](C)[C@@H](CN(C)C(=O)c2cccnc2)Oc2cc(C#CC3(O)CCCC3)ccc2S1(=O)=O	2	0	.
CC(=O)N(C)C[C@@H]1Oc2cc(-c3ccncc3)ccc2S(=O)(=O)N([C@H](C)CO)C[C@@H]1C	-1	0	.
Cc1cccc2sc(NC(=O)CN3C(=O)C4CC=CCC4C3=O)nc12 (stereo not drawn)	0	44*	0
N#Cc1ccc(OCc2cccc(S(=O)(=O)N3CCOCC3)c2)cc1	-1	0	-1
Cc1ccc(NC(=O)CNCc2ccccc2)c(Br)c1	-1	1	-2
CCn1nc(C)c(/C=N/NC(=O)Cn2nnc(N)n2)c1C	0	0	59*
